{"source": "ChEMBL document CHEMBL4513146", "about": "“CO-ADD screening of Karazin Kharkiv National University (Ukraine) compounds”", "note": "Entries with a potency or affinity are not part of this list."}
{"test_system": "Klebsiella pneumoniae", "conditions": "Concentration 32 ug.mL-1;; ASSAY_TEST Inhibition of Bacterial Growth; detection method Absorption (OD600); MEDIA CAMHB; plate type 384well; NBS; CORNING #3640; time 18 hr", "units": {"Inhibition": "%"}}
{"smiles": "COc1ccc(NC(=O)Cn2nc3ccc(SC(C)(C)C)nn3c2=O)cc1Cl", "Inhibition": 12.99}
{"smiles": "CC1CCCN(c2nccn3c(=O)n(CC(=O)Nc4ccc5c(c4)OCO5)nc23)C1", "note": "(stereo not given)", "Inhibition": 1.66}
{"smiles": "Cc1ccc(-c2ccc3nnc(CCC(=O)NCc4ccc(Br)cc4)n3n2)cc1", "Inhibition": 19}
{"smiles": "Cc1ccc(Sc2nccn3c(=O)n(CC(=O)Nc4ccccc4Br)nc23)c(C)c1", "Inhibition": 1.33}
{"smiles": "COc1cccc(CSc2nnc3c(=O)n(-c4ccc(Br)cc4)ccn23)c1", "Inhibition": 8.64}
{"smiles": "COc1ccccc1-n1ccn2c(SCc3cccc(Cl)c3)nnc2c1=O", "Inhibition": 1.3}
{"smiles": "COc1cccc(-n2ccn3c(SCC(=O)Nc4cc(F)ccc4F)nnc3c2=O)c1", "Inhibition": 6.91}
{"smiles": "Cc1ccc(C(=O)C(C)Sc2nnc3c(=O)n(-c4ccc(F)c(F)c4)ccn23)cc1C", "note": "(stereo not given)", "Inhibition": -0.54}
{"smiles": "Cc1nc(-c2ccccc2)cc2nn(CC(=O)Nc3ccc4c(c3)OCO4)c(=O)n12", "Inhibition": 6.91}
{"smiles": "COc1ccc(N2CCN(C(=O)Cn3nc4c(Sc5cccc(C)c5)nccn4c3=O)CC2)cc1", "Inhibition": -3.27}
{"smiles": "O=C(CSc1nc2ccccc2n2cnnc12)NCc1ccccc1Cl", "Inhibition": 2.85}
{"smiles": "Cc1cc2nn(CC(=O)Nc3ccc(F)cc3F)c(=O)n2c(Nc2ccc(F)c(C)c2)n1", "Inhibition": 11.68}
{"smiles": "Cc1ccc(-c2ccc3nn(CC(=O)NCc4ccc(Cl)cc4)c(=O)n3n2)cc1C", "Inhibition": 6.14}
{"smiles": "CCc1ccccc1NC(=O)Cn1nc2n(CCC(C)C)c(=O)c3sccc3n2c1=O", "Inhibition": 0.67}
{"smiles": "CSc1cccc(NC(=O)Cn2nc3ccc(C(=O)NCc4ccccc4)cn3c2=O)c1", "Inhibition": 7.41}
{"smiles": "O=C(Cn1nc2c(N3CCOCC3)nccn2c1=O)Nc1ccccc1Br", "Inhibition": 13.49}
{"smiles": "CC(C)CCNC(=O)CSc1nnc2c(=O)n(Cc3ccc(F)cc3)ccn12", "Inhibition": 4.54}
{"smiles": "Cc1c(Cl)cccc1-n1ccn2c(SCC(=O)c3c[nH]c4ccccc34)nnc2c1=O", "Inhibition": 3.37}
{"smiles": "Cc1cc2nn(CC(=O)NCc3ccco3)c(=O)n2c(Nc2ccc(C)c(F)c2)n1", "Inhibition": 7.94}
{"smiles": "COc1cccc(CNC(=O)CSc2nnc3c(=O)n(-c4ccccc4)ccn23)c1OC", "Inhibition": 8.24}
{"smiles": "CCCCn1c(=O)c2sccc2n2c(CCC(=O)NC(C)C34CC5CC(CC(C5)C3)C4)nnc12", "note": "(stereo not given)", "Inhibition": 12.08}
{"smiles": "O=C(Cn1nc2ccc(SCc3ccc(Cl)cc3)nn2c1=O)NCc1ccc2c(c1)OCO2", "Inhibition": -1.27}
{"smiles": "COc1cccc(CN(c2ccc(C(C)C)cc2)S(=O)(=O)c2cccn3cnnc23)c1", "Inhibition": 13.52}
{"smiles": "CCCN(C)c1nccn2c(=O)n(CC(=O)Nc3cccc(SC)c3)nc12", "Inhibition": 8.64}
{"smiles": "O=S(=O)(c1cccn2cnnc12)N(Cc1ccc(F)cc1)c1ccc(F)cc1", "Inhibition": 4.83}
